FAS-TE inh – inhibitors of human fatty acid synthase thioesterase domain | inhibition, % at 15 µM | 0.67% of 360,000 active | AID 602261 | recombinant FAS-TE, OMFH fluorogenic substrate, fluorescence endpoint;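 active = compounds whose normalised, plate-corrected inhibition of enzyme fluorescence in the single-dose primary screen is 50% or more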
Target sequence (P49327 whole entry, looked up, the tested form may be a part): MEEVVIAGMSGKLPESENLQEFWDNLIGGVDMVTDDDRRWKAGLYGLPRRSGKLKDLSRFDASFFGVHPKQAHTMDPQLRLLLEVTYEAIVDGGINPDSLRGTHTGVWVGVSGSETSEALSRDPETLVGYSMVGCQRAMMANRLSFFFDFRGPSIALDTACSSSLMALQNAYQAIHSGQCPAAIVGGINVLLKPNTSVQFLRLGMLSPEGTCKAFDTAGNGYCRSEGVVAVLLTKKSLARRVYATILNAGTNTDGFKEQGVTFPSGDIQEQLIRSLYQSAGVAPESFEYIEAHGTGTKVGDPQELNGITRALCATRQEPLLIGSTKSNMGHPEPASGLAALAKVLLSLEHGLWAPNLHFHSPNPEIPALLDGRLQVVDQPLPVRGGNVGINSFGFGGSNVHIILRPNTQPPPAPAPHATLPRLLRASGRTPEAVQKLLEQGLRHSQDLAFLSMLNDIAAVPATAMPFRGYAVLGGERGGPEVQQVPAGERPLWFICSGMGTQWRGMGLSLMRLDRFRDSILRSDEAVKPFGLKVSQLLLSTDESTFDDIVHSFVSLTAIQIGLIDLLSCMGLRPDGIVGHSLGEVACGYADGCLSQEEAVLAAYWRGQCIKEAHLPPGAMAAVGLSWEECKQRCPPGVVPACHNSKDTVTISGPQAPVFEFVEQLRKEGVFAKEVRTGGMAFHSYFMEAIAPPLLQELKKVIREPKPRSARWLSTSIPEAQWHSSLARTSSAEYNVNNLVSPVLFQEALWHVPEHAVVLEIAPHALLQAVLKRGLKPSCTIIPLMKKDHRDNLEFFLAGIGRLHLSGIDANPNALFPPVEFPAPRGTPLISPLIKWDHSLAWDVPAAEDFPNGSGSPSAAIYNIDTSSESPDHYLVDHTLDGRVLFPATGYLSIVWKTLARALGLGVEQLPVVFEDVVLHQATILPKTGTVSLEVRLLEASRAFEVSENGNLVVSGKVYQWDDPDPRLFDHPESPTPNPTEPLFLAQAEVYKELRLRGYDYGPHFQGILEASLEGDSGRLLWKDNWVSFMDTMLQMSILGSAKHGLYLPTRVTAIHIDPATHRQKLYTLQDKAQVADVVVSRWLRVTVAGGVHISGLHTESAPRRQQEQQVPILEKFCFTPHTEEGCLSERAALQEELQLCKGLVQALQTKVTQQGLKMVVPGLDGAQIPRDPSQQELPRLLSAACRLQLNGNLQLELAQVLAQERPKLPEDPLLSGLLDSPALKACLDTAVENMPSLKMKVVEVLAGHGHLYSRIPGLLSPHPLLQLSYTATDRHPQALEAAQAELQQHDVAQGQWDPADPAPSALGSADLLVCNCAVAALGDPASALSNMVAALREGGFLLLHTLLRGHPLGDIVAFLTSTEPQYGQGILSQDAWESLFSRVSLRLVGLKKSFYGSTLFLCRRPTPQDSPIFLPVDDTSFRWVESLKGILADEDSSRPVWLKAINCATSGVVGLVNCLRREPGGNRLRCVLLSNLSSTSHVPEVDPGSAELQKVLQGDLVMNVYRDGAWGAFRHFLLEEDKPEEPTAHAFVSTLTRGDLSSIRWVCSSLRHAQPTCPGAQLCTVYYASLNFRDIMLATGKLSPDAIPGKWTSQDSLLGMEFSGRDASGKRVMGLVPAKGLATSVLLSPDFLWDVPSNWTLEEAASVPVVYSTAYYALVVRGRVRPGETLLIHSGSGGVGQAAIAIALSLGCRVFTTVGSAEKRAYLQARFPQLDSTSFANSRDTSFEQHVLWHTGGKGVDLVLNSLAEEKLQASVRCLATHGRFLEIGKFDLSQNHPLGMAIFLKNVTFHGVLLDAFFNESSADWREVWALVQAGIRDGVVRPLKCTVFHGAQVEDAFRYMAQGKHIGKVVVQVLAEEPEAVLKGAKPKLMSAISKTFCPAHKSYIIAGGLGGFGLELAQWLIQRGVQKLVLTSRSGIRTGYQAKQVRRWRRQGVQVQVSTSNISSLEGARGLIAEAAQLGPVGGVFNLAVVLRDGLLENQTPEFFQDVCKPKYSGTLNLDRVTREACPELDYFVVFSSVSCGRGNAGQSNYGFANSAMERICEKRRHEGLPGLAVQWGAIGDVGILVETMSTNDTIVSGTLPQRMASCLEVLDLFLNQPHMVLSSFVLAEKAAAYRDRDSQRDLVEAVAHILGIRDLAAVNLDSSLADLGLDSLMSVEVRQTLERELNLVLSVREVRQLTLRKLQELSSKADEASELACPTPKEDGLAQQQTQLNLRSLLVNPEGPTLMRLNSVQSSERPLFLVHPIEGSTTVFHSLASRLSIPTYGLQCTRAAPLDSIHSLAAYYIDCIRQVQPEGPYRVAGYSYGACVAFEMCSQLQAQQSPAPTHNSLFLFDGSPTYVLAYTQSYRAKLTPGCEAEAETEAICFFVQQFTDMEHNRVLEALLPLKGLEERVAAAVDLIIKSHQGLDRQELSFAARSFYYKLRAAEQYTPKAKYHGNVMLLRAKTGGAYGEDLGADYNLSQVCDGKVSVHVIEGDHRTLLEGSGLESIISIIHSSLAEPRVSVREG
NPR2 activator – GC-B (human) receptor activation; P20594; HEK293-GC-B cells, CNP EC30, cGMP TR-FRET; 0% at EC30 CNP, 100% saturating CNP; activation, % at 10 µM; 0.11% of 370,000 active; AID 1920062;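 active = activation at 10 µM reaching about 35% in either raw or pattern-adjusted values, limit read from the data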
ADAM17 inh – inhibitors of human ADAM17. P78536. recombinant ADAM17, EDANS/DABCYL FRET peptide cleavage. inhibition, % at 6.95 µM. 0.83% of 370,000 active. AID 720648;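 active = inhibition above the mean of compounds lying between control limits plus 3 SD, set per campaign, cut at about 8.5% in these data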
ADAM10 inh – ADAM10 inhibition, QFRET primary screen. O14672. recombinant ADAM10, EDANS/DABCYL FRET peptide cleavage, 3 h. inhibition, % at 7 µM. 0.62% of 370,000 active. AID 720582;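 active = inhibition above a per-campaign cutoff equal to the mean of compounds falling between control-based bounds plus 3 SD, cut at about 20% in these data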
NPR1 activator – GC-A (human) enzyme activation | P16066 | HEK293 GC-A cells, cGMP TR-FRET, EC30 ANP; 0% at EC30 ANP, 100% saturating ANP | activation, % at 10 µM | 0.14% of 370,000 active | AID 1671463; in the data active = activation above about 40%
ADAM10 counter – counter-screen for ADAM17 exosite inhibitors: inhibitors of human ADAM10 | shares compounds with ADAM17 inh | recombinant ADAM10, EDANS/DABCYL FRET peptide cleavage, 3 h | inhibition, % at 6.95 µM | 47% of 2,900 active | AID 743256;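 active = mean inhibition over the triplicate runs exceeds the activity threshold set in the earlier primary screen, cut at about 20% in these data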
ADAM17 confirm – human ADAM17 inhibition, confirmation | shares compounds with ADAM17 inh | recombinant ADAM17, EDANS/DABCYL QFRET peptide cleavage | inhibition, % at 6.95 µM | 65% of 2,900 active | AID 743257;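 active = mean inhibition across replicates above the hit cutoff set in the primary screen, cut at about 8.5% in these data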
Numbers stand for hits; - = inactive; . = not tested or not shown. Hits are enriched below; roughly 2% of the tested compounds scored in any of these assays.

SMILES	FAS-TE inh	NPR2 activator	ADAM17 inh	ADAM10 inh	NPR1 activator	ADAM10 counter	ADAM17 confirm
CC(=O)Nc1ccc(S(=O)(=O)N(C)c2ccc(OCCOc3cccc(C)c3)cc2)cc1	-	-	8.7	-	-	26	14
COC(=O)c1cc(-c2cc3ccccc3o2)c(=O)n2c1CCC2	.	-	-	-	-	.	.
Cc1ccc(CSc2ccc(S(=O)(=O)N3CCOCC3)cn2)cc1	-	-	-	-	-	.	.
COC(=O)c1c(C)n(-c2ccc(OC)cc2)c2ccc(O)cc12	-	-	12.2	-	-	-	11.5
C[C@@H]1C(c2ccccc2)=NN(c2ccc(Br)cc2)[C@H]1C(=O)N1CCOC1=O	-	-	-	-	-	.	.
CN(c1ccc(OCc2ccc([N+](=O)[O-])cc2)cc1)S(=O)(=O)c1ccccc1	-	-	9.3	-	-	-	13.1
COc1ccccc1NC(=O)/C=C/c1cc([N+](=O)[O-])ccc1OC(F)F	-	-	-	-	-	.	.
CC1CCN(C2(O)C(=O)Nc3ccc([N+](=O)[O-])cc32)CC1 (centres undefined)	-	-	11	-	-	-	-
CC(=O)c1cccc(NC(=O)C(OC(=O)c2cccc(S(=O)(=O)N(C)c3ccccc3)c2)c2ccccc2)c1 (centres undefined)	-	-	9.1	-	-	24	12
CC(C)c1ccc(S(=O)(=O)N2CCN(C(=S)NCc3ccco3)CC2)cc1	-	-	9.5	-	-	28	17
CCc1ccc(NC(=O)C2=CC(c3ccc(OC)cc3)=NS(=O)(=O)N2C)cc1	-	-	9.2	-	-	23.7	15.4
Clc1ccccc1Cn1nnc2c(N3CCCC3)ncnc21	-	-	-	-	-	.	.
Cc1ccc(CSc2ccc(S(=O)(=O)N3CCCC3)cn2)cc1	-	-	-	-	-	.	.
O=C(NCCc1c[nH]c2ccccc12)[C@H](Cc1c[nH]c2ccccc12)NC1(C(=O)NC2CCCCC2)CCCCCCC1	.	-	-	-	-	.	.
O=C(Nc1ccc(Cl)cc1)N1CCCN(Cc2ccc(F)cc2)C1	-	-	10	-	-	-	11
O=C(O)CCCN1C(=O)C2C3CCC(C3)C2C1=O (centres undefined)	-	-	9.1	-	-	-	-
COc1cccc(C#Cc2ccc3c(c2)O[C@H](CN(C)C)[C@@H](C)CN([C@@H](C)CO)S3(=O)=O)c1	-	-	-	-	-	.	.
COC(=O)[C@]12CCCCC=C1N(Cc1ccc(OC)cc1)C(=O)[C@@H]2CC(=O)NCc1ccccc1	.	-	-	-	-	.	.
CN(c1ccccc1)S(=O)(=O)c1cccc(NC(=O)COC(=O)C2CCCCC2)c1	-	-	8.8	-	-	32	14
CCC(C)Nc1nc2c(c(=O)n(C)c(=O)n2C)n1Cc1cccc(C)c1 (centres undefined)	-	-	-	-	-	.	.
COC(=O)[C@H](C(C)C)N(CCc1cn(Cc2ccc(C)cc2)nn1)S(=O)(=O)c1ccccc1Br	.	-	11	-	-	24	17
N#CCSc1nnc(COc2ccccc2)n1-c1ccccc1	-	-	11	-	-	-	-
CN(C)CCNC(C(=O)Nc1cccc(C(F)(F)F)c1)c1ccccc1 (centres undefined)	-	-	-	-	-	.	.
COc1ccc(NC(=O)CC2C(=O)N(C)C(=S)N2Cc2ccncc2)cc1 (centres undefined)	-	-	9.1	-	-	-	-
Nc1[nH]c(C(=O)c2ccc(Cl)cc2)c(-c2ccc(Br)cc2)c1C(=O)NCc1ccc(Cl)cc1Cl	.	-	-	-	-	.	.
SMILES	FAS-TE inh	NPR2 activator	ADAM17 inh	ADAM10 inh	NPR1 activator	ADAM10 counter	ADAM17 confirm
Cc1cccc(Nc2nc(N)c([N+](=O)[O-])c(N3CC(C)CC(C)C3)n2)c1 (centres undefined)	-	-	9.4	20	-	31	17
CCCCCN1CCCCC(NC(=O)c2cc(OC)c(OC)c(OC)c2)C1=O (centres undefined)	.	-	-	-	-	.	.
O=C(NCc1ccc(C(F)(F)F)cc1)C1CC(c2ccc(C(F)(F)F)cc2)=NO1 (centres undefined)	-	-	-	-	-	.	.
CCCN1C(=O)c2ccc(C(=O)Nc3cc(C)on3)cc2C1=O	-	-	9.7	-	-	-	-
O=C(NCCCc1ccccc1)[C@H](Cc1c[nH]c2ccccc12)NC1(C(=O)NCCc2c[nH]c3ccccc23)CCOCC1	.	-	-	-	-	.	.
COc1ccccc1NS(=O)(=O)c1cccc(C(=O)OCC(=O)Nc2cc(C)on2)c1	-	-	-	-	-	.	.
O=C(CN1C(=O)NC2(CCCCC2)C1=O)Nc1ccc2c(c1)OCCCO2	-	-	10.7	-	-	-	-
COc1ccc(C2=NS(=O)(=O)N(C)C(C(=O)Nc3ccc(C)cc3)=C2)cc1	-	-	8.9	-	-	-	13.5
C[C@H]1[C@@H](NC(=O)c2ccc(O)cc2)CC[C@@]23CCCN2C(=O)CCC[C@@H]13	.	-	-	-	-	.	.
CCOC(=O)c1c(C)[nH]c(N=Nc2cccc(C)c2)c1C	-	-	9.7	-	-	24	14
Cc1cccc(Nc2nc(NCc3ccco3)nc(N)c2[N+](=O)[O-])c1	-	-	-	-	-	.	.
CCC(C(=O)Nc1cccc(S(=O)(=O)N(C)c2ccccc2)c1)c1ccccc1 (centres undefined)	-	-	9.3	-	-	-	8.7
Cc1ccc2ccccc2c1C(O)c1ncc(-c2cccc(C(F)(F)F)c2)[nH]1 (centres undefined)	-	-	12.2	-	-	26.2	14.5
CC(C)c1ccc(NS(=O)(=O)c2ccc(-n3cccn3)cc2)cc1	-	-	9.1	-	-	21	12
COCCN(C(=O)Cc1cccs1)C(C(=O)NCc1ccc(OC)cc1)c1ccc(OC)cc1 (centres undefined)	-	-	-	-	-	.	.
CC(=O)N[C@@H]1C[C@@H]2O[C@@H](CO)CC[C@@H]2O[C@@H]1CCc1ccc(C#CC2(O)CCCC2)cc1	.	-	-	-	-	.	.
COC(=O)[C@H](CC(C)C)N(Cc1cn(CC2CCCCC2)nn1)S(=O)(=O)c1ccc(F)cc1Br	.	-	-	-	-	.	.
CN(CCCOC(=O)c1cccs1)C1CN(Cc2cn(Cc3ccccc3Cl)nn2)S(=O)(=O)C1 (centres undefined)	.	-	-	-	-	.	.
Cn1nc(C(=O)Nc2ccc(Cl)c(S(=O)(=O)N3CCOCC3)c2)c2ccccc2c1=O	-	-	-	-	-	.	.
O=C(NCCc1ccccc1)OCc1cn(-c2ccccc2Cl)nn1	.	-	-	-	-	.	.
O=C(CSc1nc2ccccc2[nH]1)Nc1ccccc1F	-	-	-	-	-	.	.
CC(CNc1ccc(Cl)cc1)(CNc1ccc(Cl)cc1)[N+](=O)[O-]	-	-	9.9	-	-	25	-
Cc1ccccc1CN1CCCCC(NC(=O)c2cccc(C(F)(F)F)c2)C1=O (centres undefined)	.	-	-	-	-	.	.
O=C(CSc1ncnc2scc(-c3ccccc3)c12)Nc1ccc(C(=O)O)cc1	-	-	-	-	-	.	.
Cc1ccc(-c2nnn(CCC(=O)N3CCCCC3C)n2)cc1 (centres undefined)	-	-	9.5	-	-	-	-
OC(c1ccc(-c2ccccc2)cc1)c1ncc(-c2ccc(C(F)(F)F)cc2)[nH]1 (centres undefined)	-	-	9.1	-	-	22.9	12.6

Source: PubChem
